# Compound activity deposited in PubChem by National Center for Advancing Translational Sciences (NCATS).
# Hits are enriched below; roughly 21% of the tested compounds scored in any of these assays.
# Pf growth 48h: Primary qHTS for delayed death inhibitors of the malarial parasite plastid, 48 hour incubation; P. falciparum luciferase growth in erythrocytes, 48 h; Potency, µM (top dose mostly 28.7 µM), for inactives: top-dose activity change, negative = inhibition, hits mostly inhibitors; 310,000 compounds, 5.9% hits; AID 504832, 2011; further: potency means the concentration at half of the fitted maximal effect; on the % scale 0 is the no-effect control and ±100 the full control effect
#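 First compound was added to culture medium, then infected red cells at 0.1% parasitemia and 2% hematocrit (final). After incubation at 37 C under 5% CO2, luciferase detection reagent was dispensed and light output recorded.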
# Pf growth 96h: Primary qHTS for delayed death inhibitors of the malarial parasite plastid, 96 hour incubation; P. falciparum luciferase reporter growth, 96 h; Potency, µM (doses to about 28.7 µM), for inactives: at the top dose activity change, negative = inhibition, hits mostly inhibitors; 320,000 compounds, 6.9% hits; AID 504834, 2011; further: potency means the concentration at half of the fitted maximal effect; on the % scale 0 is the no-effect control and ±100 the full control effect
#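 Luminescence readout: decreased luciferase signal marks inhibited growth of reporter-expressing P. falciparum in infected red cells (2% hematocrit, 0.05% parasitemia final), exposed to compound two generations (96 h, 37 C, 5% CO2).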
# Shiga inhibitor: A qHTS for Small Molecule Inhibitors of Shiga Toxin; 290,000 compounds, 9.2% hits; AID 2315, 2010; inhibition, % at 38.7 µM; Vero cells, Shiga toxin protein synthesis inhibition reporter; in the data active means inhibition mostly above about 28%, no sharp cut-off; inactive means mostly below about 43%; further: 0% is about no effect
# CHX counter: Cycloheximide Counterscreen for Small Molecule Inhibitors of Shiga Toxin; AID 2314, 2010; 300,000 compounds, 12% hits; max response, %; cell reporter, cycloheximide protein synthesis inhibition counterscreen; in the data active means max response mostly above about 13%, no sharp cut-off; inactive means mostly below about 14%; further: read at 38.3 µM for the half of the compounds with a filed dose; 0% is about no effect
# * marks the source's active call; other numbers are inactive results; i = inactive; u = inconclusive; x = no result given; + = active, no number; [ ] = another dose, or the depositor's remark. Unless noted, the call rests on the fitted dose curve; in most records, active means well fitted inhibition curve with a large enough effect; inconclusive means small, poorly fitted or top-dose-only effect, or another doubt; inactive means no such curve, though single readings can be large or run the other way.
SMILES,Pf growth 48h,Pf growth 96h,Shiga inhibitor,CHX counter
CCCC(=O)Nc1nc2ccc(OC)cc2s1,35%,66%,104*,75*
N#CCC(=O)NCCCc1ccccc1,10%,-16%,9,-2
CC[C@H](C)C(C(=O)N1CCN(C(=O)OC(C)(C)C)CC1)n1cc(C(Cc2ccc(O)cc2)NC(=O)OC(C)(C)C)nn1 (stereo partly drawn),u,1.7µM*,-11,1
COc1ccc(S(=O)(=O)NCCCC(=O)Nc2ccc(Sc3ccc(N)cc3)cc2)cc1,x,x,-6,5
CCN(CC(=O)Nc1c(F)cccc1F)C(=O)COc1ccc2c(C)cc(=O)oc2c1,-1%,7%,-20,1
O=C(c1cc(-c2ccc(O)cc2)on1)N1CCCCCC1,114%,-1%,61*,34*
CCCn1c(N)c(C(=O)CSc2nc(C)cs2)c(=O)[nH]c1=O,0%,x,17,7
O=C1Cn2c(nc3ccccc32)-c2ccccc2N1,100%,0%,10,1
Cc1c(S(=O)(=O)NC2CCCCCC2)c(=O)n(C)c(=O)n1C,2%,4%,x,x
Cc1ccc(CNC(=O)c2ccc(N3CCC4(CC3)CC(c3cccc(Br)c3)=NO4)c(NC(=O)c3ccccc3)c2)cc1,9.3µM*,u,x,x
C=CCC1C=C(Cc2ccccc2)CC(CC=C)N1 (stereo not drawn),u,4%,4,-6
Cc1ccc(S(=O)(=O)NCC2CCC(C(=O)NC3CCCCC3)CC2)cc1 (stereo not drawn),-4%,u,17,5
CCCN(CCC)Cc1c(C(=O)N/N=C/c2c[nH]c3ccccc23)nnn1-c1nonc1N,5%,9.3µM*,-16,-4
O=C(CSc1nnc(NC(=O)c2ccccc2F)s1)NC1CC1,54%,-9%,41,10
Cc1scc(C(=O)N/N=C/c2ccc(OCC(C)C)cc2)c1C,x,12µM*,46,16
Oc1ccc(/C=C/c2cc(O)cc(O)c2)cc1,2%,2%,20*,26*
CC1CCCCN1C(=O)COC(=O)c1n[nH]c2ccccc12 (stereo not drawn),x,183%,57,58*
C[C@@H]1CN(Cc2nc(-c3ccc(Cl)cc3)no2)C[C@H](C)O1,-11%,10%,32,13
Cc1ccc(C)c(C(=O)CSc2nnnn2C(C)C)c1,57%,u,54*,62*
Cc1cc(-c2ccc(C(C)C)c(S(=O)(=O)Nc3ccccn3)c2)on1,64%,15%,24*,29*
O=C(CSc1n[nH]c(-c2ccccc2F)n1)NCC(=O)Nc1ccc(F)c(F)c1F,22%,4%,21,-1
COC(=O)c1ccc2c(c1)SC1=C(CCCC1=O)N2,u,u,+,21*
COc1ccc(NC(=O)NCCC2=CCCCC2)cc1,74%,33%,71*,28*
O=C(CN1CCC(n2nnc3cc(F)ccc32)CC1)Nc1ccccc1N1CCOCC1,1.7µM*,-17%,-27,-2
Nc1ccccc1Oc1ncc(C(F)(F)F)cc1Cl,5.2µM*,53%,-16,1
SMILES,Pf growth 48h,Pf growth 96h,Shiga inhibitor,CHX counter
CCOc1ccc(/C=C2\SC(=S)N(CC(=O)NCCCN3CCOCC3)C2=O)cc1,29%,2%,47*,22*
O=C(O)c1ccccc1C(=O)NNc1ccc(Cl)cc1,7%,-1%,49*,11*
Cc1cc(=O)oc(C)c1C(=O)Nc1ccc2ncccc2c1,9.3µM*,x,-9,0
COc1cc(COc2ccc3c(C)c(CC(=O)O)c(=O)oc3c2C)cc(OC)c1OC,-9%[0.00184 µM],u,-4,-5
COc1ccc2c(c1OC)C(=O)N1C2SC(C)(C)[C@H]1C(=O)NC(C)C (stereo partly drawn),16%[0.00184 µM],6%,-8,-2
COc1ccccc1CN1CC(C(=O)NCc2cnn(C)c2)CCC1=O (stereo not drawn),10%,6.6µM*,-28,0
Cc1cc(C)c(S(=O)(=O)CCC(C)C)c(=O)[nH]1,5%,u,-2,-1
C=C[C@@H]1c2c(F)cccc2N(S(=O)(=O)c2ccc(C)cc2)[C@H](c2ccc(C(=O)OC)cc2)C1(C#N)C#N,4.1µM*,12µM*,x,x
Cc1ccc(O)c(C(=O)c2cc(C#N)c(=O)n(C(C)c3ccccc3)c2)c1 (stereo not drawn),3.3µM*,5.9µM*,31,-5
Cc1cccc(NC(=S)NC(=O)c2ccc(Br)o2)c1C,-14%,-20%,32,1
Cc1cc(C(=O)NNS(=O)(=O)c2cc(C(=O)O)ccc2Cl)c(C)n1-c1ccccc1,-6%,11%,x,x
Nn1c(Cc2cccc3ccccc23)nnc1SCCOc1ccc(F)cc1,7%,-8%,-5,-1
COc1ccc(-c2cc3c(=O)n(CC(=O)NCCCN4CCC(N5CCCCC5)CC4)ncn3n2)cc1,u,u,-13,-4
COc1cc(CNC(C)C)c(Br)cc1OC1CCCC1,-17%,0%,-12,-2
CCc1nc2c(cnn2-c2ccc(F)cc2)c(=O)n1-c1ccc(N2CCC(C)CC2)cc1,x,3.3µM*,-11,-4
COc1ccc(-c2nnn(CC(=O)N(Cc3ccco3)C(C(=O)NCC3CCCO3)c3ccco3)n2)cc1 (stereo not drawn),3%,31%,-13,1
Cc1cc(C)nc(/N=C(\N)N2CCc3ccccc32)n1,-4%,u,88*,33*
CCOc1ccc2nc(SC3CC(=O)N(c4ccc(OC)cc4OC)C3=O)sc2c1 (stereo not drawn),23%,11%,-10,-2
COc1cccc(OCc2cc(C(=O)N(C)C3CCOCC3)no2)c1,29%,-26%,19,4
CC(C)NC(=O)c1ccc(-c2ccccc2C(F)(F)F)o1,22%,10%,93*,44*
Nc1c(NC(=O)CC[n+]2ccccc2)cccc1[N+](=O)[O-],93%,73%,96*,46*
O=C(O)c1ccc(CSc2nnc(COc3ccc(Cl)cc3Cl)o2)cc1,x,2.6µM*,14,5
O=C1/C(=C/c2cccs2)NC(=S)N1C1CC1,14%,35%,+,15
COc1ccc(N(C)C(=O)c2oc(=O)c3ccccc3c2-c2ccccc2)c(OC)c1,u,u,6,-2
Cc1ccc(C)c(NC(=S)N=Nc2c(O)n(C)c3ccc(S(=O)(=O)N4CCOCC4)cc23)c1,6.6µM*,-9%,-5,-2
CCCCCCCCC/C(=N\O)c1ccccn1,u,u,83*,24*
COc1ccc(NC(=O)C2CCN(S(=O)(=O)c3ccc4c(c3)NC(=O)CO4)CC2)cc1,u,-1%,-22,-10
CCCCc1ccc(S(=O)(=O)Nc2nnc(C)s2)cc1,-4%,u,13,-1
CCNS(=O)(=O)c1ccc(NC(=S)NCC2CCCO2)cc1 (stereo not drawn),-9%,u,-10,4
Cc1ncc(CSc2nc3ccccc3[nH]2)c(N)n1,19%,39%,9,1
